According to PubChem BioAssay AID624330 (Southern Research Specialized Biocontainment Screening …, 2012):
In all, about 340,000 compounds went through this assay and about 2,100 (0.62%) were called active.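 Rule for the calls: active = first-screen hits whose inhibition reached a set limit at any dose in the follow-up dose series; inconclusive = inhibition above the set first-screen limit but never retested; inactive = the rest.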 These entries were drawn from the full list. Results with a measured potency or affinity are listed apart.

biological target: Rac GTPase-activating protein 1 (Homo sapiens) (UniProt Q9H0H5); test: blockers of MgcRacGAP-driven Rac1 GTP hydrolysis – biochemical, ADP Hunter fluorescence, primary and confirmatory, confirmation (AID 624330); settings: MgcRacGAP-stimulated Rac1 GTP hydrolysis, at 30 µM, hits give high values, GST-tagged Rac1 F28L mutant substrate;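 note: fluorescence reports GDP produced by GAP-driven GTP hydrolysis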
Sequence (Q9H0H5 whole entry, looked up): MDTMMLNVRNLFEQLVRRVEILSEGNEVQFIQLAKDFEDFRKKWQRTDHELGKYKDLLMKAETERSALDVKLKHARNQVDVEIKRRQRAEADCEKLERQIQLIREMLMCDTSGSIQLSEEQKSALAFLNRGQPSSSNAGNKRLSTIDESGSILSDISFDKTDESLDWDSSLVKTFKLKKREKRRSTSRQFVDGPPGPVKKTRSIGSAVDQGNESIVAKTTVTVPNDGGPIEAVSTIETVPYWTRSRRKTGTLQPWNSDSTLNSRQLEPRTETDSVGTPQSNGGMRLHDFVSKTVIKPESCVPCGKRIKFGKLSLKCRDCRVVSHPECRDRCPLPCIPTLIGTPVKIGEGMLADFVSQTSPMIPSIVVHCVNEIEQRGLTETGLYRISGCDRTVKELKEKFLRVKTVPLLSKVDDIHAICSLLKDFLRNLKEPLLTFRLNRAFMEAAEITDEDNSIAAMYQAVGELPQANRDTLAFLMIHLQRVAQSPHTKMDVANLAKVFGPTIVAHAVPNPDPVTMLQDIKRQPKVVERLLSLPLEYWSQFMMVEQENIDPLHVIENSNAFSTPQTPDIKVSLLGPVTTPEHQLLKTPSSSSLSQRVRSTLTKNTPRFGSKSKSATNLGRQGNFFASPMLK

inhibition, inactive:
CC(=O)c1ccc2ccccc2c1OC(=O)c1ccncc1 6.45%, CSc1sc(-c2ccnc(SCC(=O)C(C)(C)C)n2)c2c1C(=O)CC(C)(C)C2 13.4%, CCn1c(SCC(=O)Nc2ccc(F)cc2)nc2ccccc2c1=O 0.4%, Cc1ccc(C(=O)N2CCC(C(=O)NCc3ccco3)CC2)cc1 5.06%, COc1cc(OC)cc(C(=O)Nc2ncn[nH]2)c1 6.96%, O=C1c2ccccc2C(=O)N1/N=C/c1ccc(O)c(O)c1O -97.2%, O=C1C2C3C=CC(CC3)C2C(=O)N1/N=C/c1ccccc1O (stereo unspecified) 3.85%, COc1cc(/C=N/N2C(=O)C3C4c5ccccc5C(c5ccccc54)C3C2=O)ccc1O (stereo unspecified) 4.88%, COc1ccc(/C=N/N2C(=O)c3ccccc3C2=O)cc1 -3.67%, O=C1C2C3C=CC(CC3)C2C(=O)N1/N=C/c1ccc(O)cc1 (stereo unspecified) 1.46%, O=C1c2ccccc2C(=O)N1N=Cc1ccc2c(c1)OCO2 5.49%, CC(NC(=O)C1CC(=O)N(c2ccc3c(c2)OCCO3)C1)c1ccccc1 (stereo unspecified) 10.6%, C/C(=N\NC(=O)C(c1ccncc1)N1CCOCC1)c1ccc(Br)cc1 (stereo unspecified) 5.86%, Cc1cccc(NC(=O)CN2C(=O)N/C(=C/c3cc(C)n(-c4cccnc4)c3C)C2=O)c1 -10.6%, COc1ccccc1C(CNC(=O)c1cccc(S(=O)(=O)N2CCCc3ccccc32)c1)N(C)C (stereo unspecified) 4.28%, Cc1cc(C)nc(NS(=O)(=O)c2ccc(NC(=S)NC(=O)C(C)(C)C)cc2)n1 8.49%, CC(=O)N1CCc2cc(S(=O)(=O)NCCCOC(C)C)ccc21 2.11%, CC(=O)c1ccc(S(=O)(=O)N2CCC3(CC2)CC(=O)c2ccccc2O3)cc1 14.3%, O=S(=O)(c1cccs1)N1CCN(c2ccccc2Cl)CC1 1.05%, CC(=O)Nc1ccc(NC(=O)Cn2cnc3c(nnn3Cc3ccc(F)cc3)c2=O)cc1 1.41%, CN(C)CCOc1ccc2ccccc2c1 25.2%, c1ccc2cc(OCCOCCOc3ccc4ccccc4c3)ccc2c1 -0.76%, CC1=C(C)CC2(SC1)C(=O)N(c1ccccc1)N=C2N (stereo unspecified) 15%, CC[C@@H](C)[C@@H](C(=O)N1CCN(C(=O)OC(C)(C)C)CC1)n1cc(CCCCNC(=O)OC(C)(C)C)nn1 7.52%, Cn1c(-c2ccc3c(c2)OCO3)cnc1NCc1ccc(Cl)cc1 27.4%, Cc1ccc(CNc2ncc(-c3ccc4c(c3)OCO4)n2C)cc1 30.1%, Cn1c(-c2ccc(F)cc2)cnc1NCc1cc2c(cc1[N+](=O)[O-])OCO2 27.6%, Cn1c(-c2ccc3c(c2)OCO3)cnc1NCc1cccc(O)c1 26.8%, Cn1c(-c2ccc3c(c2)OCO3)cnc1NCc1ccccc1 30.7%, COc1ccc(-c2cnc(NCc3cc4c(cc3[N+](=O)[O-])OCO4)n2C)cc1 28.1%, COc1ccccc1N1CCN(S(=O)(=O)c2ccc(NC(C)=O)cc2)CC1 7.69%, Cc1c(-c2ccccc2)nc2ccccc2c1C(=O)Oc1ccc([N+](=O)[O-])cc1 -7.74%, Cc1ccc(S(=O)(=O)N2CC3(O)CN(C(=O)OC(C)C)N(C(=O)OC(C)C)CC3(OC(=O)NC3CCCC3)C2)cc1 (stereo unspecified) 9.25%, CC(=O)Nc1ccc(S(=O)(=O)NNC(=O)c2ccc([N+](=O)[O-])cc2)cc1 1.83%, COC(=O)CN1C(=O)C(O)(CC(=O)c2ccccc2)c2ccccc21 (stereo unspecified) 9.4%, CC(C)(C)OC(=O)NCCCCCNC(=O)c1nc[nH]c1C(=O)NCC(=O)OCc1ccccc1 5.97%, CCN(CC1COc2ccccc2O1)C(=O)CN1C(=O)NC(C)(c2ccccc2)C1=O (stereo unspecified) 1.68%, NC(=O)c1ccc(NC(=O)COC(=O)c2cccc(Oc3ccccc3)c2)cc1 -3.55%, CCOCCCNC(=S)N1CCCN(c2nc3cc(C)ccc3cc2C#N)CC1 10.8%, O=C(N/N=C/c1ccc2c(c1)OCO2)c1ccc2c(c1)OCO2 9.83%, COc1ccc(/C=C(/NC(=O)c2ccccc2)C(=O)N/N=C/c2ccc3c(c2)OCO3)cc1OC 4.26%, O=C(N/N=C/c1ccc2c(c1)OCO2)/C(=C/c1ccc2c(c1)OCO2)NC(=O)c1ccccc1 -2.17%, CN(C)c1ccc(/C=N/NC(=O)CNC(=O)c2ccc3c(c2)OCCO3)cc1 14.6%, COc1cccc(/C=N/NC(=O)CNC(=O)c2ccc3c(c2)OCCO3)c1O 8.24%, COc1ccc(/C=N/NC(=O)c2ccc3c(c2)OCO3)cc1 7.95%, O=C(CNC(=O)c1ccc2c(c1)OCCO2)N/N=C/c1ccc(Cl)cc1 13.2%, COc1ccc(/C=N/NC(=O)CNC(=O)c2ccc3c(c2)OCCO3)cc1OC 12.1%, CCOC(=O)C(NC(=O)c1ccc(OC)cc1)(Nc1cc(C)on1)C(F)(F)F (stereo unspecified) 9.87%, Cc1ccccc1NC(=O)OCc1cccnc1Oc1ccc(Cl)cc1 10.3%, C/C(=N\NC(=O)c1cc(C)oc1C)c1ccc2c(c1)OCO2 6.44%, CN(C)CCCN(Cc1ccccc1)C(=S)Nc1cccc(C(F)(F)F)c1 3.49%, Cc1ccc2c(c1)NC(=O)C(CC(=O)Nc1ccc(CN3CCC(C)CC3)cc1)O2 (stereo unspecified) 4.76%, Cc1[nH]c(N=Nc2ccccc2)nc1N=Nc1ccccc1 8.63%, Cc1ccccc1OCC(=O)Nc1ccccc1N1CCC(C)CC1 4.53%, O=C(C[n+]1ccc(-c2ccccc2)cc1)Nc1ccc([N+](=O)[O-])cc1 8.73%, COC(=O)C1=C(C)N(Cc2ccccc2)C(=NCCCCO)N[C@H]1c1cccc(C(F)(F)F)c1 10.7%, CC1(C)NS(=O)(=O)Oc2ccccc21 15.4%, O=C(NC1=NCCS1)C1CC(=O)N(c2ccc(F)cc2)C1 (stereo unspecified) 3.19%, Cc1nc2c(ncn2-c2ccccc2)c(=O)n1NC(=O)CN1CCOCC1 6.81%, COc1ccc(/C=C/C(=O)c2ccc3c(c2)OCO3)cc1OC 0.8%, COc1cc(/C=C/C(=O)c2ccc3c(c2)OCO3)cc(OC)c1OC 9.6%, COc1ccc(C(CC(=O)N2CCCCC2)c2c(OC)cc(OC)c3c(-c4ccccc4)cc(=O)oc23)cc1 (stereo unspecified) 5.73%, COc1ccccc1N1CCN(C2CCCN(Cc3ccc(Cl)cc3)C2)CC1 (stereo unspecified) -6.75%, COc1ccc(Br)cc1C(C[N+](=O)[O-])c1c(N)n(C)c(=O)n(C)c1=O (stereo unspecified) 10.7%, Cc1ccc(C(C[N+](=O)[O-])c2c(N)n(C)c(=O)n(C)c2=O)cc1 (stereo unspecified) 5.58%, COc1ccc(/C=C2/N=C3CCCCCN3C2=O)cc1 4.99%, O=C1/C(=C/c2ccncc2)N=C2CCCCCN12 3.48%, COc1ccc(/C=C2/N=C3CCCCCN3C2=O)cc1OC 3.87%, COc1ccc(/C=C2\N=C3CCCCCN3C2=O)cc1OC -1.04%, COCCn1c(SCC(=O)c2cccc(OC)c2)nnc1-c1ccco1 13.4%, CC(=O)Nc1ccc(NS(=O)(=O)c2c(Cl)cccc2Cl)cc1 5.14%, Cc1cc(C)n2c(SCC(=O)N(CC(C)C)c3c(N)n(CC(C)C)c(=O)[nH]c3=O)nnc2n1 5.05%, O=C(O)CCC(=O)Nc1cccc(C(=O)c2ccccc2)c1 8.75%, OCc1ccccc1OCCCN1CCC(Cc2ccccc2)CC1 22.1%, COc1cccc(OC)c1OCCCN1CCC(Cc2ccccc2)CC1 28%, N#CC1(NC(=O)CSc2nnc(Cc3ccccc3)o2)CCCCC1 -4.91%, CC1CC(C)CN(C(=O)c2ccc(CSc3nc4ccncc4[nH]3)cc2)C1 (stereo unspecified) 4.54%, COc1ccc(C(=O)NCC(c2ccc3c(c2)OCO3)N2CCN(c3ccc(OC)cc3)CC2)cc1 (stereo unspecified) 7.8%, COc1ccc(N2CCN(C(CNC(C)=O)c3ccc4c(c3)OCO4)CC2)cc1 (stereo unspecified) 11.6%, COc1ccc(C(CNC(=O)c2cc(C)oc2C)N2CCOCC2)cc1 (stereo unspecified) -3.27%, COc1ccc(C(CNC(=O)c2cc(F)c(F)c(F)c2F)N2CCOCC2)cc1 (stereo unspecified) 5.28%, COc1ccc(N2CCN(C(CNC(=O)C(C)C)c3ccc4c(c3)OCO4)CC2)cc1 (stereo unspecified) 26.1%, COC(=O)NCC(c1ccc2c(c1)OCO2)N1CCN(c2ccccc2)CC1 (stereo unspecified) 6.79%, COc1cccc(CC(=O)OCC(=O)NC2(C#N)CCCCC2)c1 6.74%, COc1ccc(N2CC(C(=O)OCC(=O)NCc3ccccc3)CC2=O)cc1 (stereo unspecified) -1.54%, C=CCn1c(SCC(=O)c2ccc(O)c(O)c2)nnc1-c1ccc(C)cc1 24.7%, C=CCn1c(SCC(=O)O)nnc1-c1cccc(Cl)c1 -7.04%, C=CCn1c(SCC(=O)c2ccc(O)c(O)c2)nnc1-c1ccc(OC)cc1 8.3%, C=CCn1c(SCC(=O)c2ccc(O)c(O)c2)nnc1-c1ccccc1OC 19.4%, O=C(COc1ccccc1F)NCc1nc2ccccc2[nH]1 10.2%, N#Cc1ccc(Cl)cc1NC(=O)COC(=O)[C@H](CCC(N)=O)NC(=O)c1ccc(F)cc1 -1.8%
